L3MBTL1 block: qHTS Assay for the Inhibitors of L3MBTL1; Lethal(3)malignant brain tumor-like protein 1 (Homo sapiens), Q9Y468; AlphaScreen L3MBTL1–H3K9me1 peptide binding; Potency, µM (doses to about 57.1 µM), for the others: at the top dose activity, negative = inhibition, usual class: inhibitors; 230,000 tested, 0.66% active; AID 485360, 2010; note: nearly all actives have a fitted effect of over 60% in size
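AlphaScreen assay: L3MBTL1 (50 nM final) was preincubated 30 min at room temperature with biotinylated H3(1-15)K9me1 peptide (75 nM final), then 30 min with library compounds; streptavidin donor and nickel chelate acceptor beads (10 ug/mL final) added, 30 min dark.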
APE1 inh: qHTS Assay for Inhibitors of the Human Apurinic/apyrimidinic Endonuclease 1 (APE1) | DNA repair nuclease/redox regulator APEX1 (Homo sapiens), P27695 | recombinant APE1, TAMRA/BHQ-2 abasic DNA cleavage fluorescence | Potency, µM (titrated, usually from 65.8 µM), without a hit: top-dose activity change, negative = inhibition, hits mostly inhibitors | 350,000 tested, 0.35% active | AID 2517, 2012;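 note: plate controls were vehicle for no effect and reference inhibitor for full effect; nearly all actives have a fitted effect of over 55% in size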
Target sequence (P27695 whole entry, looked up): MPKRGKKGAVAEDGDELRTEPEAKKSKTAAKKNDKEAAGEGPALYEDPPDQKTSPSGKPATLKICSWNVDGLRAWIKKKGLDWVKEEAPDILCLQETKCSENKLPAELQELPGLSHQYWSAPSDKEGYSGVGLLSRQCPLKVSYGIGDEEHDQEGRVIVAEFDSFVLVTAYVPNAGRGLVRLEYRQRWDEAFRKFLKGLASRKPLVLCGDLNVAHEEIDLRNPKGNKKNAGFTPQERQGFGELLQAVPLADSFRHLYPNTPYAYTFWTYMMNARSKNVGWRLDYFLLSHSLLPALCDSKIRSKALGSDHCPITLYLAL
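Endonuclease cleavage of a quenched abasic-site DNA duplex (50 nM) by APE1 (0.75 nM) was tracked by TAMRA dequenching. Compounds were preincubated with enzyme 15 min at room temperature; data normalized to buffer-only and DMSO wells plus NSC13755 control.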
GCN5L2 inh: qHTS Assay for Inhibitors of GCN5L2; Histone acetyltransferase KAT2A (Homo sapiens), Q92830; GCN5L2 HAT assay, ThioGlo1 CoA-SH fluorescence; Potency, µM (top dose mostly 58.9 µM), without a hit: at the highest dose activity change, negative = inhibition, actives largely listed as inhibitors; 390,000 tested, 0.21% active
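qHTS, 1536-well. 20nM enzyme, pH 7.5 HEPES/EDTA/Tween-20 buffer; 15 min compound preinc., RT. Start: 75uM H3(1-25), 70uM AcCoA, 50uM ThioGlo1. Read Ex340/Em540 at t=0 (autofluorescence flag) and t=20 min.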
KDM4E inh: qHTS Assay for Inhibitors of Human Jumonji Domain Containing 2E (JMJD2E); 230,000 tested, 1.6% active; Lysine-specific demethylase 4E (Homo sapiens), B2RXH2; JMJD2E catalytic domain, FDH-coupled NADH fluorescence (FDH is formaldehyde dehydrogenase); Potency, µM (series often up to 57.1 µM), for the others: at the top dose activity change, negative = inhibition, most hits filed as inhibitors; active = well fitted inhibition curve with a large enough effect, not every such curve was filed as active; inconclusive = small, poorly fitted or top-dose-only effect, or another doubt; inactive = no such curve, though single readings can be large or run the other way;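 note: 0% = wells with enzyme and -100% = buffer wells without enzyme; nearly all actives have a fitted effect of over 50% in size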
Target sequence (B2RXH2 1-337 limits assumed): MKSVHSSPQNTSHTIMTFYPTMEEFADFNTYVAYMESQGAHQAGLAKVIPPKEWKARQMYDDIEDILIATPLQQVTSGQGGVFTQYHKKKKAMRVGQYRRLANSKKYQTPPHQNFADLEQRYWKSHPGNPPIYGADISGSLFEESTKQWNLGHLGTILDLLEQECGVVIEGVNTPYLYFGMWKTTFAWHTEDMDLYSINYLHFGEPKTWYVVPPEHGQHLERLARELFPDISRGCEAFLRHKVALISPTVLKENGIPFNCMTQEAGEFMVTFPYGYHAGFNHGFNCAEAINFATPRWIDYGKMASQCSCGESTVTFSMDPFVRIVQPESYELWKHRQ
RECQ1 inh: qHTS Assay for Inhibitors of RecQ-Like Dna Helicase 1 (RECQ1); ATP-dependent DNA helicase Q1 (Homo sapiens), P46063; RECQ1 DNA unwinding, red fluorescence kinetic read; Potency, µM (top dose mostly 57.3 µM), for the others: at the top dose activity, negative = inhibition, usual class: inhibitors; 240,000 tested, 0.54% active; AID 2549, 2010;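 note: plate controls were vehicle for no effect and no enzyme for full effect; nearly all actives have a fitted effect of over 30% in size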
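RECQ1T1 50 nM; forked duplex (20 bp + 30-nt ss tails) 200 nM, ATP 2 mM final; pH 8.0, 2 mM MgCl2, 2.5 ug/ml poly(dI-dC); 15 min compound preincubation; discontinuous kinetic read over 2 h at RT.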
BLM helicase inh: qHTS Assay for Inhibitors of Bloom's syndrome helicase (BLM) | Potency, µM (top dose mostly 56.1 µM), without a hit: top-dose activity change, negative = inhibition, usual class: inhibitors | RecQ-like DNA helicase BLM (Homo sapiens), P54132 | 350,000 tested, 0.2% active | recombinant BLM DNA unwinding, fluorescence dequenching;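 note: plate controls were vehicle for no effect and no enzyme for full effect; nearly all actives have a fitted effect of over 35% in size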
* marks the source's active call; other numbers are inactive results; i = inactive; u = inconclusive; x = no result given; [ ] = dose if it differs, or a comment. This is one part of a sample in which hits are shown more often than they occur. Unless noted, calls come from the whole dose curve; as a rule, active = well fitted curve in the direction sought with a large enough effect; inconclusive = small, poorly fitted or top-dose-only effect, or another doubt; inactive = no such curve, though single readings can be large; an effect the other way counts as inactive or inconclusive. Unless noted, % is set by controls: 0 for no effect and ±100 for the full control effect; potency is the fitted concentration of half-maximal effect.

SMILES	L3MBTL1 block	APE1 inh	GCN5L2 inh	KDM4E inh	RECQ1 inh	BLM helicase inh
Cc1c(Cn2cnc3c(cnn3C(C)(C)C)c2=O)cccc1C(F)(F)F	x	-2%	x	x	x	x
CCCCCC/C=C\CCCCCCCc1cccc(O)c1C(=O)O	x	3%	u	u	-2%	3%
CC(=O)Nc1ccc2nc3ccccc3nc2c1	-2%	3%	-10%	14µM*	16%	-4%
COc1ccc(NC(=O)CSc2nnc(-c3ccco3)c(-c3ccco3)n2)cc1OC	x	-8%	-11%	x	x	-15%
O/C=c1\ccc2cccc3nc(C(F)(F)F)nc1c23	x	-27%	-25%	x	x	14µM*
CNC(=S)N/N=C/c1cc(Br)cc(Br)c1O	2µM*	-14%	u	-2%	-8%	3%
COc1ccc(O)c(C(=O)c2cc(SCC(=O)O)c3nc4sc5c(c4c(=O)n3c2)CCCC5)c1	x	u	u	u	i	22µM*
CC(C)OCCCNC(=O)c1cc(S(=O)(=O)N2CCc3ccccc32)cn1C	-4%	16%	0.79µM*	x	x	2%
C=Cc1ccc([C@H]2N[C@@H](C(=O)O)CC[C@@H]2C)cc1	x	20%[12.4 µM]	x	x	-2%[11.5 µM]	4%[12.4 µM]
CCOc1ccc(C2NC(=O)NC(c3ccccc3)=C2C(C)=O)cc1OC (centres undefined)	0%	17%	2%	x	x	-1%
COC(=O)c1ccccc1C(=O)c1ccc(OCCN2CCCCC2)cc1	x	x	1%	x	x	4%
Nc1ncnc2nc(SCC(=O)Nc3ccccc3F)[nH]c12	x	69%[12.4 µM]	-12%	x	x	-5%
O=C(CSc1nnc(-c2ccncc2)o1)Nc1ccccc1C(F)(F)F	x	37%	0%	x	x	-4%
O=c1/c(=C/c2ccco2)sc2nc3cc(Br)cnc3n12	x	14%	x	x	x	x
NS(=O)(=O)c1cccc(C(=O)NC2CCSc3ccccc32)c1 (centres undefined)	x	48%	1%	x	x	-4%
O=C(/C=C/c1ccc(Cl)cc1)Nc1nc(-c2cccs2)ns1	x	x	-4%	x	x	-11%
O=C(CNc1cccc2ccccc12)N/N=C/c1cccc(Oc2ccccc2)c1	-8%	11%	-11%	28µM*	-17%	-13%
Cc1ccc(NC(=O)CN2C(=O)S/C(=C\c3cc(Cl)c(OCC(=O)O)c(Cl)c3)C2=O)cc1	0%	7.5µM*	-13%	x	x	u
CN(C)c1ccc(N/C=C/C(=O)c2ccc(F)cc2)cc1	-20%	-5%	-20%	13µM*	10%	-3%
NC(N)=NCCC[C@@H](N)C(=O)NCC(=O)N[C@@H](CC(=O)O)C(=O)N[C@@H](Cc1c[nH]c2ccccc12)C(=O)O	x	-3%	-21%	x	-2%	-4%
S=C([S-])NCCNC(=S)[S-].[Zn+2]	x	16µM*	x	x	32µM*	x
CCCCN1/C(=C/c2ccc3ccccc3[n+]2CC)Sc2ccccc21	-19%	-6%	-5%	14µM*	i	85%
O=C1NC(=S)S/C1=C\c1ccc(SCc2ccccc2)o1	28µM*	u	-6%	-1%	u	-1%
C[C@](N)(Cc1ccc(O)cc1)C(=O)O	x	13%	-1%	-2%	-3%	1%
O=[N+]([O-])c1cccc(-c2nnc3ccc4ccccc4n23)c1	-17%	13µM*	15%	-30%	u	5%
SMILES	L3MBTL1 block	APE1 inh	GCN5L2 inh	KDM4E inh	RECQ1 inh	BLM helicase inh
O=C(N/N=C/c1ccccc1O)C1SCCCS1	-25%	0%	-2%	28µM*	-4%	0%
Cc1ccc(OCC(=O)N(Cc2ccco2)c2ccccn2)cc1	x	x	-3%	x	x	-3%
O=C(c1coc(=O)c(Br)c1)N1CCCc2ccccc21	u	u	-17%	u	35µM*	u
COc1ccc(OC)c(C2CC(=O)N3CN(c4ccc(C)c(Cl)c4)CSC3=C2C#N)c1 (centres undefined)	x	-1%	14µM*	u	-5%	-6%
Cc1cccc(OCC(=O)NC(Cc2ccccc2)C(=O)O)c1 (centres undefined)	8%	14%	1%	2%	-1%	2%
C=CCn1c(COc2ccccc2)nnc1SCC(=O)N/N=C/c1cc(Cl)ccc1O	x	0%	x	28µM*	i	-8%
O=C(CSc1nnc(-c2cccs2)o1)Oc1ccccc1Cl	x	x	-6%	x	x	0%
O=S(=O)(Nc1cccc2cccnc12)c1ccc(Br)cc1	x	-2%	x	x	-9%	-10%
CN1C2CCC1/C(=C\c1ccc(F)cc1)C(=O)/C2=C/c1ccc(F)cc1	-14%	-2%	-7%	7%	-1%	-4%
Cc1ccc(NC2Sc3ccccc3NC2=O)cc1 (centres undefined)	-3%	8%	-21%	22µM*	i	-3%
Brc1ccc2c(c1)OCCOCCOc1cc(Br)ccc1OCCOCCOCCO2	4%	0%	-7%	5%	-10%	16µM*
Cc1ccc(CN2CCC(CO)(CC3CCCCO3)CC2)o1 (centres undefined)	-4%	3%	5%	1%	-11%	-7%
C=C1C=C(Br)C2(OCCCO2)[C@H]2OC12 (some centres undefined)	x	26%[12.4 µM]	x	x	2%[11.5 µM]	1%[12.4 µM]
Cc1ccc2c(=O)c(C(=O)c3cccc(Cl)c3)cn(CC(=O)NC3CCCCC3)c2n1	x	x	-4%	x	x	-8%
O=C(N/N=C/c1cc([N+](=O)[O-])ccc1O)C1CC1	12%	-2%	-1%	28µM*	i	-3%
CO/N=C(\C(=O)N[C@@H]1C(=O)N2C(C(=O)O)=C(COC(C)=O)CS[C@H]12)c1csc(N)n1	x	9%	-16%	x	-6%	-12%
C[C@@H]1O[C@@H](O[C@H]2[C@H](O)[C@@H](O)[C@H](Oc3c(-c4ccc(O)c(O)c4)oc4cc(O)cc(O)c4c3=O)O[C@@H]2CO)[C@H](O)[C@H](O)[C@H]1O	u	4%	-8%	x	x	x

Source: PubChem BioAssay (National Center for Advancing Translational Sciences (NCATS))
